According to ChEMBL document CHEMBL1961873, “Compounds: GSK PKIS; Assays: Nanosyn kinase panel” (2012):

Assays:
[1] = molecular target: Tyrosine-protein kinase CSK (Homo sapiens) (UniProt P41240); conditions: at 1 µM;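 note: each value is an averaged inhibition reading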
[2] = molecular target: T1, Discoidin domain-containing receptor 2 (Homo sapiens) (UniProt Q16832); conditions: at 0.1 µM
T1 sequence (whole entry): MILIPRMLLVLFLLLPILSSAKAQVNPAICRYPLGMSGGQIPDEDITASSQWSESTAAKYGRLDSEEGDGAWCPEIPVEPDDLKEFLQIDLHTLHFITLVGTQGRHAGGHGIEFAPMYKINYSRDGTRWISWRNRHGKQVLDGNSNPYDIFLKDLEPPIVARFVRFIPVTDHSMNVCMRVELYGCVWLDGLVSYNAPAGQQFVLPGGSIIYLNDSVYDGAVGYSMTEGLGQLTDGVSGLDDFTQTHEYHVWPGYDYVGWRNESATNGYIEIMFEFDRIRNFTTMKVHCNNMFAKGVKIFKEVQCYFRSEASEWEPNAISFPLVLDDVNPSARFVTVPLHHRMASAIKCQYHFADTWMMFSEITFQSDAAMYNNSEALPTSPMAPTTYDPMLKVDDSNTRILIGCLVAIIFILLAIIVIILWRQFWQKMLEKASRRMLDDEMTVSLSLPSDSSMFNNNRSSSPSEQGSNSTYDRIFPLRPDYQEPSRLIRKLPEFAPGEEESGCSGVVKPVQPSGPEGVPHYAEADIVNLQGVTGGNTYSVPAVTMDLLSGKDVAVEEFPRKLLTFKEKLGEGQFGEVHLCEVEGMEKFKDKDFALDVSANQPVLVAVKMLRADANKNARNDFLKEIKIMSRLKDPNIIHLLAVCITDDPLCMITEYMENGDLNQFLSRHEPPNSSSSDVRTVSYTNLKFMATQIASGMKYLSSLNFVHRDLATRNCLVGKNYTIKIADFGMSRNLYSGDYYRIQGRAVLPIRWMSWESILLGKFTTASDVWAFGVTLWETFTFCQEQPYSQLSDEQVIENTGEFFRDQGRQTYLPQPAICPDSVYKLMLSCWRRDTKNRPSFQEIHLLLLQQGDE

[3] = molecular target: T1, Discoidin domain-containing receptor 2 (Homo sapiens); conditions: at 1 µM
[4] = molecular target: Epidermal growth factor receptor (Homo sapiens) (UniProt P00533); conditions: at 0.1 µM
[5] = molecular target: Epidermal growth factor receptor (Homo sapiens) (UniProt P00533); conditions: at 1 µM
[6] = test system: Epidermal growth factor receptor (Homo sapiens), P00533 [L858R]; conditions: at 0.1 µM
[7] = test system: Epidermal growth factor receptor (Homo sapiens), P00533 [L858R]; conditions: at 1 µM
[8] = test system: Epidermal growth factor receptor (Homo sapiens), P00533 [L861Q]; conditions: at 0.1 µM
[9] = test system: Epidermal growth factor receptor (Homo sapiens), P00533 [L861Q]; conditions: at 1 µM
[10] = test system: Epidermal growth factor receptor (Homo sapiens), P00533 [T790M]; conditions: at 0.1 µM
[11] = test system: Epidermal growth factor receptor (Homo sapiens), P00533 [T790M]; conditions: at 1 µM
[12] = test system: Epidermal growth factor receptor (Homo sapiens), P00533 [L858R,T790M]; conditions: at 0.1 µM
[13] = test system: Epidermal growth factor receptor (Homo sapiens), P00533 [L858R,T790M]; conditions: at 1 µM
[14] = molecular target: Ephrin type-A receptor 2 (Homo sapiens) (UniProt P29317); conditions: at 0.1 µM
[15] = molecular target: Ephrin type-A receptor 2 (Homo sapiens) (UniProt P29317); conditions: at 1 µM
[16] = molecular target: T2, Ephrin type-A receptor 3 (Homo sapiens) (UniProt P29320); conditions: at 0.1 µM
T2 sequence (whole entry): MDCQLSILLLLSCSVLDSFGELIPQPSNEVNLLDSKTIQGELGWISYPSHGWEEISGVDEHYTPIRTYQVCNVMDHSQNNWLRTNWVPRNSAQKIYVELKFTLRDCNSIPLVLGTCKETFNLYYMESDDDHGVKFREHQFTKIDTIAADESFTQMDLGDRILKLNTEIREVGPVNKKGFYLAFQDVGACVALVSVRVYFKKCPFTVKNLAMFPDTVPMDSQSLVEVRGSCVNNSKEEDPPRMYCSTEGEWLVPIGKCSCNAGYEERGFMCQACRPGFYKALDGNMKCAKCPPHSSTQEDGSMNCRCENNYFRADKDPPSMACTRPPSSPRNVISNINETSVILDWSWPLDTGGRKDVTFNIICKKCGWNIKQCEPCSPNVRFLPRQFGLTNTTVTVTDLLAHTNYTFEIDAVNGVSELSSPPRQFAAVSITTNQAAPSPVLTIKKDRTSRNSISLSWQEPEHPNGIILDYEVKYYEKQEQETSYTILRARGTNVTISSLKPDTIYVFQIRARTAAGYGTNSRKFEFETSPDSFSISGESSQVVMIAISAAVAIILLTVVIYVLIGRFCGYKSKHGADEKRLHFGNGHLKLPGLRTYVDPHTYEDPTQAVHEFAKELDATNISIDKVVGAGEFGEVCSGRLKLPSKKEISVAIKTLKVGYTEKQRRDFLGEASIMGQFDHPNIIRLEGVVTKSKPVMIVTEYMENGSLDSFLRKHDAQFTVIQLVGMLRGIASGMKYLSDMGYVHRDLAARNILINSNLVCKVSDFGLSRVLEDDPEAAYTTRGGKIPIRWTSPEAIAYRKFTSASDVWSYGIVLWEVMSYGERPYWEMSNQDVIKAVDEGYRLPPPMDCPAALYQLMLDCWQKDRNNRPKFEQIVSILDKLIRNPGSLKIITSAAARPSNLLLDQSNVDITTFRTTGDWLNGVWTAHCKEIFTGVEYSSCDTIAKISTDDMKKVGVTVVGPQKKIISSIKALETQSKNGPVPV

[17] = molecular target: T2, Ephrin type-A receptor 3 (Homo sapiens); conditions: at 1 µM
[18] = molecular target: Ephrin type-A receptor 4 (Homo sapiens) (UniProt P54764); conditions: at 0.1 µM
[19] = molecular target: Ephrin type-A receptor 4 (Homo sapiens) (UniProt P54764); conditions: at 1 µM
[20] = molecular target: T3, Ephrin type-B receptor 2 (Homo sapiens) (UniProt P29323); conditions: at 0.1 µM;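 note: reported as mean inhibition of EPHB2, from the GSK PKIS dataset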
T3 sequence (whole entry): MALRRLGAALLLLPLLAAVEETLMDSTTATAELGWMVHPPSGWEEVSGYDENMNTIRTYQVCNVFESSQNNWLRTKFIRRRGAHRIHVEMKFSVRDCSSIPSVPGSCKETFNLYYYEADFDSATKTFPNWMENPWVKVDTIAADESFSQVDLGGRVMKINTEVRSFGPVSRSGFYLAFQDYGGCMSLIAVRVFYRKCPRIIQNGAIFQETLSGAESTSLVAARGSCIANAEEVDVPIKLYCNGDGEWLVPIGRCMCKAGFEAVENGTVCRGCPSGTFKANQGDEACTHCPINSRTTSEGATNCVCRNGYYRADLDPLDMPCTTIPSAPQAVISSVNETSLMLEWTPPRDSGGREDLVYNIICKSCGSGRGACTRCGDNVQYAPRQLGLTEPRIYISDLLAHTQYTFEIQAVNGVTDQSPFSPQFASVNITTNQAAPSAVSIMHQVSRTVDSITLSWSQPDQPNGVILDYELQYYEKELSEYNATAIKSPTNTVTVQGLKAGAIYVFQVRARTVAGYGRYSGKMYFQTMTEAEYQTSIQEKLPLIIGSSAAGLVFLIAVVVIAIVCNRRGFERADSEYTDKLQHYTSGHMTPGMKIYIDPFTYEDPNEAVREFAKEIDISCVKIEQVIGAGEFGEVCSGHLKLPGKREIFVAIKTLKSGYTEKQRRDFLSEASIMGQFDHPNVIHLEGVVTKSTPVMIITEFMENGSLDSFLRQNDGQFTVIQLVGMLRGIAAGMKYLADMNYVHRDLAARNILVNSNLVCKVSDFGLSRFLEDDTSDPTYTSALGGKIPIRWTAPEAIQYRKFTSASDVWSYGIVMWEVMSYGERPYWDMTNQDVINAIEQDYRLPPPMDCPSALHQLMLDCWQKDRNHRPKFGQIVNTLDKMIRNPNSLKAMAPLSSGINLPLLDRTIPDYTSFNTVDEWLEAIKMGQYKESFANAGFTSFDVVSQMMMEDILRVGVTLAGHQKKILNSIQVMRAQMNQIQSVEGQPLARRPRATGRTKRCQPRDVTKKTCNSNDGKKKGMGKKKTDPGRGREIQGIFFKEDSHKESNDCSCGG

Sequence of Ephrin type-A receptor 4 (Homo sapiens) (P54764 whole entry): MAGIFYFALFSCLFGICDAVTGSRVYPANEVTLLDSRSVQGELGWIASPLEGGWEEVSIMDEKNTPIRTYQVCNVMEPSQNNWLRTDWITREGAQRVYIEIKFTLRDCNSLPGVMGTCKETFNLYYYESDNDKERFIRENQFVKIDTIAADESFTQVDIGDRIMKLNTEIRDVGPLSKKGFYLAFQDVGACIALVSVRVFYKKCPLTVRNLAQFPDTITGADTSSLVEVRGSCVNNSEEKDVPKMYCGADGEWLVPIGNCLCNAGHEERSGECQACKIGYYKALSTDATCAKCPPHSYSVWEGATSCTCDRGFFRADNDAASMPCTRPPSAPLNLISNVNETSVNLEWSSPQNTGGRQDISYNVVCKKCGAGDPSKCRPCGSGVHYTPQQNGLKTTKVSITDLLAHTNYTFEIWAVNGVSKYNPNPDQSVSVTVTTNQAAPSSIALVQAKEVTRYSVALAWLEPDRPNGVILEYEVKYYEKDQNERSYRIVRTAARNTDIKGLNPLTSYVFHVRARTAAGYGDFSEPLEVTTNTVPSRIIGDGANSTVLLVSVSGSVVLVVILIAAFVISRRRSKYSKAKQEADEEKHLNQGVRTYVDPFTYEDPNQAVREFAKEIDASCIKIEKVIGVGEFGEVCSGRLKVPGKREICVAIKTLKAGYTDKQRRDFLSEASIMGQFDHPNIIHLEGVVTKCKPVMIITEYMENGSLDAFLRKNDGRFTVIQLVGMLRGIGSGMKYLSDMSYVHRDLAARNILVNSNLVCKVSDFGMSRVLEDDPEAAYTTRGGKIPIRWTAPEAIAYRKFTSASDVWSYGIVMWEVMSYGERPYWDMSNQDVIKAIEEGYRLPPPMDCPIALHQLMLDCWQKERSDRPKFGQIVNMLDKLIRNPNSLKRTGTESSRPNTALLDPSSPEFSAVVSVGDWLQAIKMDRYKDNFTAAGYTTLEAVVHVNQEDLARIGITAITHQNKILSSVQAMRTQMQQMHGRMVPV
Sequence of Epidermal growth factor receptor (Homo sapiens), P00533 [L858R,T790M] (P00533 whole entry T790M/L858R, looked up): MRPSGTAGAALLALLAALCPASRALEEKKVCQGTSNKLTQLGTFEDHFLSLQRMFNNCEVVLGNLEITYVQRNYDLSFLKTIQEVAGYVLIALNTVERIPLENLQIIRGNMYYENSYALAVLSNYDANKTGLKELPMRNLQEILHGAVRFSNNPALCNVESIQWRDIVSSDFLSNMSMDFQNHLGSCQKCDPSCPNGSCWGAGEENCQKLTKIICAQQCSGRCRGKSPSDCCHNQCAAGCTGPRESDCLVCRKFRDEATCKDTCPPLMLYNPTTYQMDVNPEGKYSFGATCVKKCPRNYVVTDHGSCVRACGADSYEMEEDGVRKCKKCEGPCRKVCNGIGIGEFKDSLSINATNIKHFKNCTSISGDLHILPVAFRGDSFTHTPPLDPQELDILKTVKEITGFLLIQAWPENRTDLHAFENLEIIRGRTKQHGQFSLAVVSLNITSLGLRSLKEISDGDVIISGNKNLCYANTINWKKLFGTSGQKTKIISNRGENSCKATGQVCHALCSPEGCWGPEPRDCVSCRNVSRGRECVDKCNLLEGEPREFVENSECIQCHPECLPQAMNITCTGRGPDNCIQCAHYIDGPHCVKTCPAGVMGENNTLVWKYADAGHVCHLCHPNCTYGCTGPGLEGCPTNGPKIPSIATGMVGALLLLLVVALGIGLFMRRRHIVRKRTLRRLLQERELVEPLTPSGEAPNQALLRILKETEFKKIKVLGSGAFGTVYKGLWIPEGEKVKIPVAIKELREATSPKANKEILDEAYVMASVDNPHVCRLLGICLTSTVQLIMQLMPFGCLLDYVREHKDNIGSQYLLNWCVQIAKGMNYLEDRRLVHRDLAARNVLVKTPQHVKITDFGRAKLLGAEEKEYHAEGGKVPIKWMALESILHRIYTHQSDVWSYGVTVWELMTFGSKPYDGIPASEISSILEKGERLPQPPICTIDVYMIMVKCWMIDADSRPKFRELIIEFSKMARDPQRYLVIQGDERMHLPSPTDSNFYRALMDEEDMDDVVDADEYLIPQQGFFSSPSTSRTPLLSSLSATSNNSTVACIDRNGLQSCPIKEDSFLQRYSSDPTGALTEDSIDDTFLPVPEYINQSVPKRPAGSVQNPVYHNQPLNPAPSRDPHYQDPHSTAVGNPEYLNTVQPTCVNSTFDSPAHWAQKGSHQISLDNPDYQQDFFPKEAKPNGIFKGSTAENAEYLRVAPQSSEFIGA
Sequence of Epidermal growth factor receptor (Homo sapiens) (P00533 whole entry): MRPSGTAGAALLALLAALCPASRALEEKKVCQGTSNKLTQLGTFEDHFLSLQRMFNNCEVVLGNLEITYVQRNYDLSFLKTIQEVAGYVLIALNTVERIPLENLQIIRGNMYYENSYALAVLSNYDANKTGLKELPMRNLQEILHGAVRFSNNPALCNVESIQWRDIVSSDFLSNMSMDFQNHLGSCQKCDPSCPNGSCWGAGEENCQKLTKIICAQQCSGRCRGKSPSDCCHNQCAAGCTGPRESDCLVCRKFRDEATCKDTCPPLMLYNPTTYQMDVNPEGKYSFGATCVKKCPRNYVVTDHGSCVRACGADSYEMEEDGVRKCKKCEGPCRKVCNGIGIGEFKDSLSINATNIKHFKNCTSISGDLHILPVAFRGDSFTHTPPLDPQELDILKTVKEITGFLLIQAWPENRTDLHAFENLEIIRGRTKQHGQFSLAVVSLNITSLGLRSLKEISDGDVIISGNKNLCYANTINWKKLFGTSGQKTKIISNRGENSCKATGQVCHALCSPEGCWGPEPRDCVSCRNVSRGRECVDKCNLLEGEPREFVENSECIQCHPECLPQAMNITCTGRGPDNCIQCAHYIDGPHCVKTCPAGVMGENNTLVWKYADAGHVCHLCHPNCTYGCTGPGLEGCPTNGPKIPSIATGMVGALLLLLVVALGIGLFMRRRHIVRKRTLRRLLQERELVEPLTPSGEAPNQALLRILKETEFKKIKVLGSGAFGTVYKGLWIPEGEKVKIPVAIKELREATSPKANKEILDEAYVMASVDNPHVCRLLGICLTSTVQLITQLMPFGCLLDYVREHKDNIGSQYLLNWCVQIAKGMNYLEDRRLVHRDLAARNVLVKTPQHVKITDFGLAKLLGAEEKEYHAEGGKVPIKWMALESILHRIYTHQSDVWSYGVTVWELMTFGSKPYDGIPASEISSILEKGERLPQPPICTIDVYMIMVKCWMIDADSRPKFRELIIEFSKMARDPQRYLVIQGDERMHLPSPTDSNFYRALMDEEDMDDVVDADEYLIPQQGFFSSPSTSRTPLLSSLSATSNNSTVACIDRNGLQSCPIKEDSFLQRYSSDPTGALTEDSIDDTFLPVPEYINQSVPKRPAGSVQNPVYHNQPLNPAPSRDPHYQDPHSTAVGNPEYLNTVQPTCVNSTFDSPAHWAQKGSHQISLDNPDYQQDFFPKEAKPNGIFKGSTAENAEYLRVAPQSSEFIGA
Sequence of Epidermal growth factor receptor (Homo sapiens), P00533 [T790M] (P00533 whole entry T790M): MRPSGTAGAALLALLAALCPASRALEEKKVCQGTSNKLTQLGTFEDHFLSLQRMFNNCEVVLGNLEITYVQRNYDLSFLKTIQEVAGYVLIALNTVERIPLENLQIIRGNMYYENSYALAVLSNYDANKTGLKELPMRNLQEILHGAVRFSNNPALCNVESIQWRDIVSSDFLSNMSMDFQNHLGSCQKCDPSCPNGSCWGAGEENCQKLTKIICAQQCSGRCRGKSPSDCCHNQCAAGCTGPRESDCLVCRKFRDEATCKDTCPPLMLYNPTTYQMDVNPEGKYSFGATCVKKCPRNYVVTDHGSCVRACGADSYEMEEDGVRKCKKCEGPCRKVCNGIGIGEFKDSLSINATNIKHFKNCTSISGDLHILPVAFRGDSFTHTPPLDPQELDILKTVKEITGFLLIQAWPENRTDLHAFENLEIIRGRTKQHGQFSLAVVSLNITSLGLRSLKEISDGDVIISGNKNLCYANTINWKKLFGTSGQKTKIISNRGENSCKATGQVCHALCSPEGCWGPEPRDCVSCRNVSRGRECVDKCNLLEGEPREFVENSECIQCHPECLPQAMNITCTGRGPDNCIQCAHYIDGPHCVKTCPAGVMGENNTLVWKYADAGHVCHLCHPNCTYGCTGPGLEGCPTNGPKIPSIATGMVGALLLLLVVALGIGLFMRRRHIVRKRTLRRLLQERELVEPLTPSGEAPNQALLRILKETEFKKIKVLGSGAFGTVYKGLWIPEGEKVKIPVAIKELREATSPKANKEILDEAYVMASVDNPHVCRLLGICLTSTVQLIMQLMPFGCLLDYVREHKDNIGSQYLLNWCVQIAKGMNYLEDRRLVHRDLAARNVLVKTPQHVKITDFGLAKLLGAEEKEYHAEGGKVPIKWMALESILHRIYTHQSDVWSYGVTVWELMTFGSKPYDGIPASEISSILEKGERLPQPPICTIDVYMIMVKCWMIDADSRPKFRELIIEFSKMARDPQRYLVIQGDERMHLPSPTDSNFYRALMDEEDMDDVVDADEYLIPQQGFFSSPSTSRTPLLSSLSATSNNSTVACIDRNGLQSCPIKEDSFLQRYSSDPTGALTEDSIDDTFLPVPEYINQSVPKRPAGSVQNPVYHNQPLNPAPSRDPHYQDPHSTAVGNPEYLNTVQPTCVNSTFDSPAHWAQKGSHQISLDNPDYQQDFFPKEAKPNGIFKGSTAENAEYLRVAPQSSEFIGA
Sequence of Tyrosine-protein kinase CSK (Homo sapiens) (P41240 2-450 limits assumed): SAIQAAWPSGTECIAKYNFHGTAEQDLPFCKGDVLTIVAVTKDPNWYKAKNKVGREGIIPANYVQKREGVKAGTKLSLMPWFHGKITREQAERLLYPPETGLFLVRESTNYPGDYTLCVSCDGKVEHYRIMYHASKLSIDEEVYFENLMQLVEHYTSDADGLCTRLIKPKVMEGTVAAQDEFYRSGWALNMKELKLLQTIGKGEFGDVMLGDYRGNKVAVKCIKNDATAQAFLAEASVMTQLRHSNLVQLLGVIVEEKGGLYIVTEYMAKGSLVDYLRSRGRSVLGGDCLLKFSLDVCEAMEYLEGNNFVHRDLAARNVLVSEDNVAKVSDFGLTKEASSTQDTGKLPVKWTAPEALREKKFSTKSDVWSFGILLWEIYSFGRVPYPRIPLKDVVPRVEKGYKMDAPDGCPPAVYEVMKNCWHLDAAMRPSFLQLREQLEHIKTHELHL

Compound | inhibition [1] | inhibition [2] | inhibition [3] | inhibition [4] | inhibition [5] | inhibition [6] | inhibition [7] | inhibition [8] | inhibition [9] | inhibition [10] | inhibition [11] | inhibition [12] | inhibition [13] | inhibition [14] | inhibition [15] | inhibition [16] | inhibition [17] | inhibition [18] | inhibition [19] | inhibition [20]
COc1cc(C=NNc2ncnc3c2cnn3-c2ccccc2)ccc1O | 5.56% | 5.59% | 13.6% | 6.29% | 36.2% | 27.3% | 79.6% | 6.66% | 38.2% | 0.71% | 2.02% | 3.12% | 13.3% | 3.61% | 11.4% | 4.47% | 8.46% | 10.2% | 17.1% | 9.57%
COc1ccc(-c2coc3ncnc(N)c23)cc1 | 0.88% | 2.79% | 2.69% | -0.38% | 2.37% | 1.46% | 1.48% | 1.51% | -0.75% | 1.2% | -0.41% | 3.68% | 1.07% | 1.21% | 1.62% | 2.58% | 3.4% | 7.51% | 3.15% | 4.53%
CCn1c(-c2nonc2N)nc2ccncc21 | -5.08% | 0.25% | 0.08% | 0.86% | 2.64% | -3.87% | -4.06% | 0.79% | -0.98% | -0.65% | 0.29% | -1.07% | -0.45% | 1.93% | 1.77% | 0.73% | -0.12% | 5.04% | -7.03% | -0.84%
CCn1c(-c2nonc2N)nc2c(N3CCCC3)nccc21 | -3.39% | 0.93% | 1.39% | 9.47% | 13% | -0.34% | -1.9% | 0.82% | 2.63% | -1.01% | -1.06% | 0.11% | 0.62% | -5.01% | -4.35% | -5.79% | -2.29% | -6.53% | -8.11% | -2.18%
Cc1cccc(-c2n[nH]cc2-c2ccc3ncccc3n2)n1 | 0.97% | 0.57% | 0.86% | -0.16% | 0.24% | -0.08% | -1.71% | -1.59% | -1.42% | -0.88% | -0.3% | -1.54% | -0.13% | -2.12% | -2.51% | 0.6% | 3.6% | 3.45% | 4.46% | 1.55%
COc1ccccc1Nc1ncc(-c2ccccc2)o1 | 3.11% | 0.86% | 0.42% | 1.13% | 5.3% | 0.79% | 0.46% | 1.31% | 1.75% | 2.11% | 2.18% | 1.54% | 1.28% | 2.74% | 1.76% | 2.8% | 4.86% | 7.21% | 12.8% | 7.35%
